Screening results: PubChem, National Center for Advancing Translational Sciences (NCATS)
Most compounds without a hit are left out; they make up all but 2.4% or so of the library.
Pol kappa inh: blocks human DNA polymerase kappa activity. Q9UBT6. 400,000 tested, 0.53% active. purified Pol kappa, fluorescent DNA synthesis assay, 10 min. Potency, µM (doses to about 107 µM), for inactives: at the highest dose activity, negative = inhibition, most hits filed as inhibitors. AID 588579; note: % is set by controls: 0 for no effect and ±100 for the full control effect
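Activity was followed as the change in fluorescence between reads at 0 and 10 min after starting the reaction with 50 nM substrate. Beforehand, 10 nM polymerase had been preincubated with compound for 15 min at room temperature.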
FEN1 inhibitor: human FEN1 inhibition | P39748 | Recombinant FEN1 flap cleavage, fluorescence, 15 min | Potency, µM (top dose mostly 114 µM), without a hit: at the top dose activity change, negative = inhibition, most hits filed as inhibitors | 390,000 tested, 0.35% active | AID 588795; note: % is set by controls: 0 for no effect and ±100 for the full control effect; nearly all actives have a fitted effect of over 65% in size
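FEN1 at 10 nM, compound pretreatment for 15 min (room temperature), 50 nM final substrate to initiate; endpoint reads at 0 and 15 min; DMSO-only plates used as vehicle background.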
POLH inh: DNA polymerase eta (human) inhibition. recombinant Pol eta, fluorescent DNA replication assay. 390,000 tested, 1.2% active. Potency, µM (titrated, usually from 114 µM), without a hit: top-dose activity change, negative = inhibition, usual class: inhibitors; note: % is set by controls: 0 for no effect and ±100 for the full control effect
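Fluorescent replication assay: 50 nM final substrate added after a 15 min room-temperature compound preincubation with 10 nM enzyme. Signal taken at 0 min and again at 10 min.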
POLB inh: DNA polymerase beta (human) inhibition | P06746 | Pol beta primer extension/strand displacement, fluorescence kinetic | Potency, µM (highest dose often 114 µM), inactives show at the top dose activity change, negative = inhibition, hits mostly inhibitors | 340,000 tested, 1.3% active; note: % is set by controls: 0 for no effect and ±100 for the full control effect
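10 nM enzyme + cpd, 15 min RT; start with substrate 50 nM final; read 0 min and after 10 min RT. Corrected, normalized data; 4-parameter Hill curve fit.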
Pol iota inh: inhibitors of human DNA polymerase iota | Q9UNA4 | Pol iota fluorescent replication assay, 10 min | Potency, µM (series often up to 115 µM), without a hit: at the highest dose activity, negative = inhibition, hits mostly inhibitors | 390,000 tested, 1% active
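Fluorescent replication assay read twice, at 0 min and 10 min after adding 50 nM (final) substrate. Enzyme (10 nM) and compounds were first incubated 15 min at room temperature; enzyme-free buffer wells were negative controls.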
TDP1 block: blocks human tyrosyl-DNA phosphodiesterase 1; Q9NUW8; 350,000 tested, 0.28% active; AID 485290; Potency, µM (titrated, usually from 130 µM), without a hit: at the top dose activity change, negative = inhibition, usual class: inhibitors; recombinant TDP1, AlphaScreen DNA substrate cleavage; note: % is set by controls: 0 for no effect and ±100 for the full control effect; nearly all actives have a fitted effect of over 40% in size
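Steps: enzyme plus compound, 15 min RT; add biotin/phosphotyrosine-FITC oligonucleotide (15 nM final), react 5 min; add donor/acceptor beads (10 ug/ml final), 10 min; read AlphaScreen. Tdp1 at 1 nM final.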
Starred values were filed as active, the others as inactive; [ ] = another dose, or the depositor's remark. Calls come from the whole dose curve; as a rule, active = well fitted curve in the direction sought with a large enough effect; inconclusive = small, poorly fitted or top-dose-only effect, or another doubt; inactive = no such curve, though single readings can be large; an effect the other way counts as inactive or inconclusive. Potency is the fitted concentration of half-maximal effect.

O=C1C=CC(=O)c2c(O)cccc21 was read as Pol kappa inh 2.67µM* and TDP1 block -6.2%.
`CCN(CC)c1ccc(/C=C2\C(=O)NC(=S)N(c3ccc(OC)cc3OC)C2=O)o1` gave Pol kappa inh -6.5%, FEN1 inhibitor -7.2%, POLH inh -15.1% and Pol iota inh 88.8%.
`NC(Cc1cc(O)c(O)cc1O)C(=O)O` (stereo not drawn) gave Pol kappa inh 0.67µM*, FEN1 inhibitor 3.16µM*, POLH inh 0.282µM*, POLB inh 0.112µM*, Pol iota inh 0.398µM* and TDP1 block 0.178µM*.
For CC(=O)[O][Hg][c]1ccccc1 the results were Pol kappa inh -7.0%[19.4 µM] and TDP1 block 31.6µM*.
`O=C1NC(=O)N(c2ccc(Cl)cc2)C(=O)/C1=C/c1coc2ccc(O)cc2c1=O` gave Pol kappa inh inconclusive, FEN1 inhibitor -18.8%, POLH inh inconclusive, POLB inh inconclusive and Pol iota inh inconclusive.
CC(CCC(=O)O)C1CCC2C3C(=O)C[C@@H]4CC(=O)CC[C@@]4(C)C3CC(=O)[C@]12C (stereo partly drawn) was read as Pol kappa inh -2.8%[60.1 µM] and TDP1 block 15.2%.
COC(C(=O)C(O)C(C)O)C1Cc2cc3cc(OC4CC(OC5CC(O)C(OC)C(C)O5)C(OC(C)=O)C(C)O4)c(C)c(O)c3c(O)c2C(=O)C1OC1CC(OC2CC(OC3CC(C)(O)C(OC(C)=O)C(C)O3)C(O)C(C)O2)C(O)C(C)O1 (stereo not drawn) was read as Pol kappa inh 21.2µM* and TDP1 block 12.8%.
`CCCCN(C(=O)Oc1ccccc1)C1CCS(=O)(=O)C1` (stereo not drawn) gave Pol kappa inh -0.3%, FEN1 inhibitor 4.1%, POLH inh -8.8%, POLB inh 0.6%, Pol iota inh 78.7% and TDP1 block 4.8%.
For NC(Cc1ccc(Oc2cc(I)c(O)c(I)c2)c(I)c1)C(=O)O (stereo not drawn) the results were Pol kappa inh 7.08µM*.
Screening Oc1ccccc1O returned Pol kappa inh 50.1µM*, FEN1 inhibitor -3.6%, POLH inh inconclusive, POLB inh 39.8µM*, Pol iota inh 79.4µM* and TDP1 block inconclusive.
COc1ccc(CN2C(=O)NC(=O)/C(=C\c3cc(OC)c(OC)c(OC)c3)C2=O)cc1 was read as Pol kappa inh -1.8%, FEN1 inhibitor -0.6%, POLH inh -9.7%, POLB inh -11.8%, Pol iota inh inconclusive and TDP1 block 4.9%.
For CN(CC(=O)NC(=O)NCc1ccco1)CC(=O)Nc1ccccc1Cl the results were Pol kappa inh inconclusive, FEN1 inhibitor -10.1%, POLH inh inconclusive, POLB inh 7.7%, Pol iota inh 50.1µM* and TDP1 block 0.0%.
Screening O=C1NC(=O)N(c2ccccc2)C(=O)/C1=C/c1coc2ccc(O)cc2c1=O returned Pol kappa inh inconclusive, FEN1 inhibitor -1.8%, POLH inh inconclusive, POLB inh 3.0% and Pol iota inh 22.4µM*.
`CC(=O)CC(c1ccccc1)c1c(O)c2ccc(O)cc2oc1=O` (stereo not drawn) gave Pol kappa inh 14.3%[60.1 µM] and TDP1 block 4.9%.
Screening CC1=C[C@H]2[C@]3(O)C(C=C(CO)C[C@]2(O)C1=O)[C@@H]1C(C)(C)[C@]1(O)[C@H](O)[C@H]3C (stereo partly drawn) returned Pol kappa inh 17.5%[60.1 µM] and TDP1 block 5.6%.
For Cc1cc(/C=C/c2cccc3sc(C)[n+](CCCCI)c23)ccc1N(CCCl)CCCl the results were Pol kappa inh 56.2µM*, FEN1 inhibitor inconclusive and Pol iota inh 79.4µM*.
Screening N#CC(C#N)=Cc1cc(O)c(O)c(O)c1 returned Pol kappa inh 3.16µM*, POLH inh 2.24µM*, POLB inh -25.7%[57.1 µM], Pol iota inh 9.47µM* and TDP1 block 15.7%[56.1 µM].
